In the library only some 6.8% were active in any assay of this set; here they are far more common.
T cruzi growth-1: T. cruzi proliferation inhibition; T. cruzi beta-gal in NIH3T3, GalScreen luminescence, 90 h; inhibition, % at 8.34 µM; hit rate 5.9% among 77,000; AID 624255;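 active = mean inhibition above about 93%, with at least 55% of replicates each passing it, limit read from the data, passing the limit was not always enough; inconclusive = only one of those two conditions holds; inactive = neither condition holds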
Pf Dd2 inh: P. falciparum Dd2 growth inhibition; AID 1159554; SYBR Green, 72 h; active compounds read low; activity change, % at 10 µM; hit rate 2.3% among 94,000; in the data active = activity change below about -80%; inconclusive = no clear call, values can overlap the other calls
C diff HTS: C. difficile growth inhibition | Clostridium difficile clinical isolate growth, OD600, 24 h; active compounds read low | growth activity, negative = inhibition, % at 16 µg/mL (by protocol) | hit rate 0.25% among 86,000 | AID 1259249;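 active = mean growth activity at or below -80% and every replicate also at or below -80%; inconclusive = mean at or below -80% but some replicate above -80%; inactive = mean growth activity above -80%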;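 note: 0% = DMSO wells and -100% = levofloxacin 16 µg/mL wells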
T cruzi growth-2: inhibitors of T. cruzi proliferation. hit rate 72% among 5,600. T. cruzi beta-gal in NIH3T3, GalScreen luminescence, 90 h. AID 651739. shares compounds with T cruzi growth-1. inhibition, % at 8.35 µM;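 active = mean replicate inhibition above about 95% and at least 55% of replicates individually reaching it, limit read from the data; inconclusive = only one of the two criteria is met; inactive = neither criterion is met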
T cruzi growth-3: inhibitors of T. cruzi proliferation. shares compounds with T cruzi growth-1. T. cruzi beta-gal in NIH3T3, GalScreen luminescence, 90 h. inhibition, % at 2.09 µM. hit rate 21% among 5,600;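 active = mean inhibition above about 95%, with at least 55% of replicates also reaching it, limit read from the data; inconclusive = meets just one of the two conditions; inactive = meets neither condition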;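 note: plate controls were neutral control median for no effect and positive control median for full effect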
3T3 cytotox: NIH/3T3 (mouse) viability loss | NIH/3T3 viability, CellTiter-Glo ATP luminescence, 90 h | shares compounds with T cruzi growth-1 | hit rate 14% among 5,600 | cytotoxicity (signal decrease), % at 8.35 µM | AID 651742;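 active = mean signal decrease across replicates above about 35% based on untreated-well scatter, with enough replicates individually passing, limit read from the data; inconclusive = no rule stated though some were filed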;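 note: 0% = median of neutral control wells and 100% = median of positive control wells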
NIH3T3 tox 2: kills mouse NIH/3T3 fibroblasts | NIH/3T3 viability, CellTiter-Glo ATP luminescence, 90 h | inhibition, % at 24.9 µM | AID 651744 | shares compounds with T cruzi growth-1 | hit rate 56% among 5,600;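 active = mean loss of cell viability signal at or above a set limit, and enough replicates individually reaching it; inconclusive = meets only the mean limit or only the replicate share; inactive = meets neither condition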;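 note: 0% = median of neutral control wells and 100% = median of positive control wells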
* marks the source's active call; other numbers are inactive results; ? = inconclusive; / = no result shown.

SMILES	T cruzi growth-1	Pf Dd2 inh	C diff HTS	T cruzi growth-2	T cruzi growth-3	3T3 cytotox	NIH3T3 tox 2
C/C=C/c1ccc2c(c1)O[C@H](CN(C)C(=O)Nc1cccc(F)c1)[C@H](C)CN([C@@H](C)CO)S2(=O)=O	93.4	31.0	2.4	/	/	/	/
C[C@@H]1CN([C@@H](C)CO)C(=O)c2cc(NC(=O)Nc3ccccc3)ccc2O[C@@H](C)CCCCO[C@@H]1CN(C)Cc1ccccc1	/	-53.8	/	/	/	/	/
COc1ccc(S(=O)(=O)Nc2ccc3c(c2)C(=O)N([C@@H](C)CO)C[C@@H](C)[C@H](CN(C)S(=O)(=O)c2ccc(OC)cc2)OCCCC[C@H](C)O3)cc1	78.2	-42.7	-5.3	/	/	/	/
COc1ccc(NC(=O)Nc2ccc3c(c2)C(=O)N([C@H](C)CO)C[C@@H](C)[C@@H](CN(C)Cc2ccccc2)OCCCC[C@H](C)O3)cc1	103.0*	-62.2	14.2	107.7*	68.4	-3.3	59.5*
Cc1ccc(-c2ccc3c(c2)O[C@@H](CN(C)C(=O)Nc2ccccc2)[C@H](C)CN([C@@H](C)CO)S3(=O)=O)cc1	/	-49.4	-3.2	/	/	/	/
O=C(Nc1cc(F)ccc1F)N1CCCCN2[C@H](C1)[C@H](c1ccc(-c3ccccc3)cc1)[C@@H]2CO	99.2*	-6.9	19.9	107.6*	60.5	29.9	20.0
C[C@@H]1CCCCO[C@@H](CN(C)CC2CC2)[C@H](C)CN([C@H](C)CO)C(=O)c2cc(NC(=O)Cc3ccccc3)ccc2O1	/	-61.7	2.7	/	/	/	/
Cc1ccc(S(=O)(=O)N2C[C@H](O)COC[C@@H]3O[C@@H](CC(=O)N[C@@H]4CCN(Cc5ccccc5)C4)CC[C@H]32)cc1	13.2	-25.2	/	/	/	/	/
COc1ccc(CN(C)C[C@@H]2OCCCC[C@@H](C)Oc3ccc(NC(=O)CCCN(C)C)cc3C(=O)N([C@@H](C)CO)C[C@H]2C)cc1	-48.4	22.2	-2.1	/	/	/	/
O=S(=O)(Cc1ccccc1)N1CCCCN2[C@@H](CO)[C@H](c3ccc(-c4ccc(F)cc4)cc3)[C@@H]2C1	94.4	-31.1	40.2	/	/	/	/
OC[C@H]1[C@H](c2ccc(-c3cccc(F)c3)cc2)[C@@H]2CN(CCC(F)(F)F)CCCCN12	80.4	-67.0	54.3	/	/	/	/
Cc1ccccc1S(=O)(=O)N1CC(=O)N2[C@H](CO)[C@H](c3ccc(C#Cc4ccccc4)cc3)[C@H]2C1	/	-40.9	-0.2	/	/	/	/
COc1ccc(NC(=O)Nc2ccc3c(c2)C(=O)N([C@@H](C)CO)C[C@H](C)[C@H](CN(C)Cc2ccc4c(c2)OCO4)OCCCC[C@H](C)O3)cc1	118.0*	-76.6	8.5	101.6*	102.5*	40.1*	42.8*
C[C@@H]1CCCCO[C@H](CN(C)S(=O)(=O)c2cccs2)[C@@H](C)CN([C@H](C)CO)C(=O)c2cc(NS(=O)(=O)c3ccc(Cl)cc3)ccc2O1	65.6	-11.6	3.4	/	/	/	/
C[C@H](CO)N1C[C@H](C)[C@@H](CN(C)C(=O)c2ccncc2)OCCCC[C@H](C)Oc2ccc(NS(=O)(=O)c3ccccc3)cc2C1=O	-38.2	2.2	/	/	/	/	/
Cc1ccc(-c2ccc3c(c2)O[C@H](CN(C)Cc2ccccn2)[C@@H](C)CN([C@H](C)CO)S3(=O)=O)cc1	91.1	-40.5	-6.5	/	/	/	/
C[C@H](CO)N1C[C@H](C)[C@H](CN(C)S(=O)(=O)c2ccccc2)OCCCC[C@H](C)Oc2ccc(NS(C)(=O)=O)cc2C1=O	22.7	-0.9	0.5	/	/	/	/
COc1cccc(S(=O)(=O)N[C@@H]2CC[C@@H](CCn3cc(-c4ccccc4OC)nn3)O[C@H]2CO)c1	-1.2	-48.3	-3.1	/	/	/	/
C[C@@H]1CN([C@H](C)CO)C(=O)c2cc(NC(=O)Nc3ccc4c(c3)OCO4)ccc2O[C@@H](C)CCCCO[C@@H]1CN(C)Cc1ccc(C(=O)O)cc1	-19.3	30.3	-2.2	/	/	/	/
COc1ccccc1NC(=O)N[C@@H]1CC[C@H](CCn2cc(-c3ccccc3OC)nn2)O[C@H]1CO	59.2	-34.7	-7.4	/	/	/	/
CCCC#Cc1ccc2c(c1)O[C@@H](CN(C)C(=O)C1CC1)[C@H](C)CN([C@@H](C)CO)S2(=O)=O	47.9	-40.9	-4.2	/	/	/	/
N#C[C@H]1[C@@H](c2ccc(C#CC3(O)CCCC3)cc2)[C@H](CO)N1C(=O)C1CCC1	99.2*	-24.1	5.2	104.5*	87.6	-3.2	68.7*
OC[C@@H]1[C@@H](c2ccc(C#Cc3ccccc3F)cc2)[C@H]2CN(Cc3cncnc3)CCCCN12	92.3	-51.6	-5.0	/	/	/	/
CCC(=O)N1CCCCN2[C@@H](CO)[C@H](c3ccc(C#Cc4ccccc4)cc3)[C@@H]2C1	111.9*	-10.3	-1.3	105.0*	73.4	58.9*	104.6*
C[C@H](CO)N1C[C@H](C)[C@H](CN(C)CC2CCCCC2)Oc2ccc(NC(=O)CCC(F)(F)F)cc2C1=O	6.7	-2.9	7.8	/	/	/	/
SMILES	T cruzi growth-1	Pf Dd2 inh	C diff HTS	T cruzi growth-2	T cruzi growth-3	3T3 cytotox	NIH3T3 tox 2
O=C(C[C@H]1C[C@@H]2c3cc(NC(=O)C4CCC4)ccc3O[C@@H]2[C@@H](CO)O1)NCc1ccccc1	7.4	17.3	/	/	/	/	/
C[C@@H]1CN([C@@H](C)CO)S(=O)(=O)c2ccc(C#CC3CCCC3)cc2O[C@@H]1CN(C)C(=O)c1cccc(F)c1	118.4*	-40.3	/	101.6*	97.5*	18.6	105.6*
C/C=C/c1ccc2c(c1)O[C@@H](CN(C)C(=O)Nc1ccccc1)[C@H](C)CN([C@H](C)CO)S2(=O)=O	9.2	-2.3	-10.4	/	/	/	/
C[C@H]1CN([C@@H](C)CO)C(=O)c2cccc(NC(=O)CCCCCC(=O)Nc3ccccc3N)c2O[C@@H]1CN(C)C(=O)Nc1cccc2ccccc12	/	-45.6	-4.5	/	/	/	/
CN1c2ccc(-c3ccc(C#N)cc3)cc2[C@@H]2[C@@H](CCN2C(=O)CC2CC2)[C@H]1CO	104.4*	-8.5	1.3	106.3*	84.7	4.5	40.9*
COc1ccc(S(=O)(=O)N(C)C[C@H]2Oc3c(NC(=O)Nc4cccc5ccccc45)cccc3C(=O)N([C@H](C)CO)C[C@H]2C)cc1	127.8*	-82.6*	-0.7	15.0	12.0	1.5	28.9*
COc1ccc(NC(=O)N(C)C[C@@H]2Oc3ncc(-c4cccc(C(F)(F)F)c4)cc3C(=O)N([C@H](C)CO)C[C@@H]2C)cc1	102.6*	-39.9	7.0	98.5*	60.4	19.5	46.5*
CCCC#Cc1ccc2c(c1)O[C@@H](CN(C)Cc1ccccn1)[C@H](C)CN([C@@H](C)CO)S2(=O)=O	107.4*	/	3.1	95.7*	90.2	64.4*	92.8*
C[C@@H]1CN([C@H](C)CO)C(=O)c2cc(NC(=O)C3CCCCC3)ccc2O[C@@H](C)CCCCO[C@@H]1CN(C)Cc1ccc(C(F)(F)F)cc1	?	-35.5	3.8	93.1	113.3*	-5.2	-19.7
Cc1ccc(S(=O)(=O)Nc2ccc3c(c2)C(=O)N([C@H](C)CO)C[C@H](C)[C@H](CN(C)C(=O)Nc2ccccc2)OCCCC[C@H](C)O3)cc1	99.9*	-31.4	/	108.7*	42.7	-11.2	-5.2
CCC(=O)N1C[C@H](C)[C@H](OC)CN(C)C(=O)c2ccc(NC(=O)c3ccc(F)cc3)cc2OC[C@H]1C	-23.5	-40.0	-0.2	/	/	/	/
CCCNC(=O)C[C@H]1C[C@H]2c3cc(NC(=O)Nc4ccccc4)ccc3O[C@H]2[C@H](CO)O1	36.3	-22.4	-0.4	/	/	/	/
C[C@H](CO)N1C[C@H](C)[C@@H](CN(C)C)OCCCC[C@H](C)Oc2ccc(NC(=O)c3ccncc3)cc2C1=O	3.1	/	1.1	/	/	/	/
